Experimental data from paper PMC13494018.
Values without a mark were called inactive. No rule for the calls is given here.

B1: design_488_244881a1-ba0c-4c08-ad9c-1f64cf93580a_765_dldesign_0_cycle1_af2pred (protein)
chain: AADVAQAKEYAKQAKEFAEQADPELAKEVGKEAEALVKEAEADPSKAAEYLNKVGQLYVQAAAAAMKKLA
B2: design_488_244881a1-ba0c-4c08-ad9c-1f64cf93580a_1386_dldesign_0_cycle1_af2pred (protein)
chain: DQARKATEAAAKALLAQVERLSEEAVKAAKEDPAEAKRYLEAAEALRDVIAGLADEEIAKEYAAKAKEIIEKARKEVEAYLAAK
B3: design_488_244881a1-ba0c-4c08-ad9c-1f64cf93580a_1220_dldesign_0_cycle1_af2pred (protein)
chain: DETEKKREEAKKEAEKLIEELEKAGKEVAAVPAASNMALATAKQGKKQLKEAEKLSPEEALKVYEAVKKSAEVALEIARATKAALAA
B4: design_488_244881a1-ba0c-4c08-ad9c-1f64cf93580a_782_dldesign_0_cycle1_af2pred (protein)
chain: AAAQAARAYAVLKAHADAAAKRAAELAAEGAEGARAGAQLLAVVSDAAAGAAKAFPEYAAELNALAAAAAAAAAAAAAAAAAAEAAA
B5: design_488_244881a1-ba0c-4c08-ad9c-1f64cf93580a_1921_dldesign_0_cycle1_af2pred (protein)
chain: DKATLAAQAQAVVNATKIAVEAAEKAIKEGDKEAAKKAAEGLKQMVEVAEAMAKQLEAAGADQAVIDAVKEAAEAAKKAAEKAEKFA
B6: design_488_244881a1-ba0c-4c08-ad9c-1f64cf93580a_1252_dldesign_0_cycle1_af2pred (protein)
chain: DAARRQGAVAFMQQVLESAKNYPEAAPIAQAGLDRVAAAVAAGAPADEVVALARREAAAANKAMIAAAKA
B7: design_488_244881a1-ba0c-4c08-ad9c-1f64cf93580a_2479_dldesign_0_cycle1_af2pred (protein)
chain: SEEYIKEAEKLLKEAKEVAAVAKASGDPVALRGAAAFADAVKQVALAKAKKASEEVAKKLEEIAKEAEKLAKELRAAAAA
B8: design_488_244881a1-ba0c-4c08-ad9c-1f64cf93580a_578_dldesign_0_cycle1_af2pred (protein)
chain: GAAAAARRAAAFTLLEIARSLVAAGPQYAGSAIRTAAQALALVAPEYEEEVRAVGREEGAAAAVEYARELLA
B9: design_488_244881a1-ba0c-4c08-ad9c-1f64cf93580a_492_dldesign_0_cycle1_af2pred (protein)
chain: ATALLRSALAQAKSAIIAMKQDPEQGAQLAEGAALTAKAAGDEETAKKLEEAAKLAKEGKAEEAIKLLEEAAKELAKAI
B10: design_488_244881a1-ba0c-4c08-ad9c-1f64cf93580a_1644_dldesign_0_cycle1_af2pred (protein)
chain: KEAVVREAGEALEELLRYASRIDPAEGARLVAEASRILRQAVLGDEEEAEEARERVERLREEARERAEAA
B11: design_488_244881a1-ba0c-4c08-ad9c-1f64cf93580a_2145_dldesign_0_cycle1_af2pred (protein)
chain: MKEEEVEKKIEEAAKIAGITMRVLKKLLPDDPFLATQLAMKVAVELGKKVGELAGSEEVEKRAYEAAIEAMMKAAV
B12: design_488_244881a1-ba0c-4c08-ad9c-1f64cf93580a_642_dldesign_0_cycle1_af2pred (protein)
chain: AEAARKAALAVRTAAASFKAAADAGASAEAVKKLGEVMAQSVEAYDPEVGKEVKAKVEELAKLPDAKKAAAELAKFMEAKAKEVAAK
B13: design_488_244881a1-ba0c-4c08-ad9c-1f64cf93580a_2241_dldesign_0_cycle1_af2pred (protein)
chain: GAALLAQAQALMKAANATAAAGDTATAAAAWADAAKKLAELAKEAAKEDPAYAATIQAMADMSKYIAEQAKA
B14: design_488_244881a1-ba0c-4c08-ad9c-1f64cf93580a_858_dldesign_0_cycle1_af2pred (protein)
chain: DEEREKLLAEAEKYLAAAVAAAKAAGVQGGQVRAIANSLAIALRTGNTAGAATLLTSLVATAAKVGPEVLTHANKAKEKATQWIALA
B15: design_488_244881a1-ba0c-4c08-ad9c-1f64cf93580a_2397_dldesign_0_cycle1_af2pred (protein)
chain: AVAAAEQRVKEAAAKVAKALADEPFDVIYAAIMKEGEKIGKETGLEKQIKAEAVKEAQAAFVARAKAQIAAA
B16: design_488_244881a1-ba0c-4c08-ad9c-1f64cf93580a_1793_dldesign_0_cycle1_af2pred (protein)
chain: EAEELLARARAVEERGAELAAAAEALASVPGAASLKAHVAQALRAAQQAREAVADPEEATRLLRAAEASLRNAELVLEGMKIQAA
B17: design_488_244881a1-ba0c-4c08-ad9c-1f64cf93580a_1058_dldesign_0_cycle1_af2pred (protein)
chain: MAEAQALLLETAKEAYEYAKEDPENAEYYLAAATHVLRALSALTTDPAKAIELLEKAIEEAKKTDPEKGEELIKKIEEAKKLVEAAA
B18: design_488_244881a1-ba0c-4c08-ad9c-1f64cf93580a_2213_dldesign_0_cycle1_af2pred (protein)
chain: AEAQAALIAAKGYYYLAQSYYTHVANNPSLPAEEKKQAAKNAKEAAEKAEEYAKKAGPEAQPYAEKAKKYAEETKKLAEEYA
B19: design_488_244881a1-ba0c-4c08-ad9c-1f64cf93580a_1486_dldesign_0_cycle1_af2pred (protein)
chain: SAAGQLALDTAKTFMQQAKELAKQDPQLALAALQSAKLAADGAIADPATAAQGKALKAEVKAQEAAVKAAAAAAA
B20: design_488_244881a1-ba0c-4c08-ad9c-1f64cf93580a_2117_dldesign_0_cycle1_af2pred (protein)
chain: AAEEFAKKEAEKAAEVAKTGTPEEAKKAATKLAKKVADAFGVGEALRMLAIAMKMVADDPAKVAAMRAAAAEVQRAAL
B21: design_488_244881a1-ba0c-4c08-ad9c-1f64cf93580a_1954_dldesign_0_cycle1_af2pred (protein)
chain: AAAQEVAQTAAIMDAALIAAKQSPELLKEMMDVAVAHTKASADPAATLAVLKEKAAKIAEEGTPEAAKIAKAAVAEAA
B22: design_488_244881a1-ba0c-4c08-ad9c-1f64cf93580a_1684_dldesign_0_cycle1_af2pred (protein)
chain: AAATAQAKADAAKAKAAVESGQDTSALATGHLLRAYSLDPAVADATLAELKALAAGRGTAVATQAIANFAAGVA
B23: design_488_244881a1-ba0c-4c08-ad9c-1f64cf93580a_1807_dldesign_0_cycle1_af2pred (protein)
chain: AEEEESRRRAEGAKAFLDQILAAAQASASNPAALAALAASAEANAKSVAAAASPEYAKEVRDYAAKVVAQINALAA
B24: design_488_244881a1-ba0c-4c08-ad9c-1f64cf93580a_2450_dldesign_0_cycle1_af2pred (protein)
chain: AEERERLTEKARLALEAAESLVAEAERTSPERAAALARSALRFAAEAERYAKEAGDEEIAARAREVRARAEAIL
B25: design_488_244881a1-ba0c-4c08-ad9c-1f64cf93580a_2417_dldesign_0_cycle1_af2pred (protein)
chain: SAALEAAKQAYDDAAKAAEEAAKDPAVAETAAAAKKSLKAFADEMTAFIKASTDEADKQAAADTLKLYAKNITNQLKAAAAAA
B26: design_488_244881a1-ba0c-4c08-ad9c-1f64cf93580a_1131_dldesign_0_cycle1_af2pred (protein)
chain: DEASEKAEAAYNKAKALEAAGADPNDILAAYVDAMGYLSEAARAAREAGREEEAEKWQAKLKEAQKNATKAAKAAVAAARA
B27: design_488_244881a1-ba0c-4c08-ad9c-1f64cf93580a_1393_dldesign_0_cycle1_af2pred (protein)
chain: SPADEVAARLNALLGAAIKALAADPAAGLALAEEARRLAEELAKKYPTPEVKRVAEAAKKMADAIGAAAQAQLAAAQA
B28: design_488_244881a1-ba0c-4c08-ad9c-1f64cf93580a_362_dldesign_0_cycle1_af2pred (protein)
chain: AEEERRRAALAERARAVLQQAAAVGSQAAIADPSVSGTILDGLKEAYELLARGEVERALEVAEALLASAQATLAAL
B29: design_488_244881a1-ba0c-4c08-ad9c-1f64cf93580a_1769_dldesign_0_cycle1_af2pred (protein)
chain: GEEAKKLKEKADELFAKAKAVLEDPTATKEELTEAAIYASEAAVLYLKAAGLASPEEREEYLKKAVEASKIAIELAAKA
B30: design_488_244881a1-ba0c-4c08-ad9c-1f64cf93580a_302_dldesign_0_cycle1_af2pred (protein)
chain: MMAEYEARARELFEKAAASDPETARKIGEEMVKLAKEDVEFGNVAALVAAQVAAESGSPVLRQIQAAIARTVIEQLA
B31: design_488_244881a1-ba0c-4c08-ad9c-1f64cf93580a_236_dldesign_0_cycle1_af2pred (protein)
chain: PVERAIRLAEGAITFLEGLIVARKDGNAAGAAAYAQAAKTLLEELAKLLPGEIAKEATEAAKLAADPATAEKALALAKKILERIKKE
B32: design_488_244881a1-ba0c-4c08-ad9c-1f64cf93580a_1373_dldesign_0_cycle1_af2pred (protein)
chain: MTAAQAAAAVASLAQSAVLAAKQDPALAKQAVEAAQSFAIWATTKLGDAALAEAAAKALKDAGKAAPAVAKQAEAAAKAVLDTAKKL
B33: design_488_244881a1-ba0c-4c08-ad9c-1f64cf93580a_2073_dldesign_0_cycle1_af2pred (protein)
chain: GSMEELKERAKRIFEEANRVLARASRVATANPAALPLASRAIAEAVRAQELANEALKTDPETGKELLERAEEELREARRYLEEAEAA
B34: design_488_244881a1-ba0c-4c08-ad9c-1f64cf93580a_688_dldesign_0_cycle1_af2pred (protein)
chain: DTARQALIASAQQARKQLEAAKALTPEEQARAAQAVLELARQLAESAEAAGDEEALALAREVAEAAEAAIKEAKAA
B35: design_488_244881a1-ba0c-4c08-ad9c-1f64cf93580a_931_dldesign_0_cycle1_af2pred (protein)
chain: MKELEEAAKRALELAPPEHRPLMERLVAIARELAKIIGDEEAAAILGEGVLEGARDPERAVDITMAAQGAAIRLAHARQSA
B36: design_488_244881a1-ba0c-4c08-ad9c-1f64cf93580a_1178_dldesign_0_cycle1_af2pred (protein)
chain: SDAEKAESALKFLNTLEEIGIIAKKEYGPEFAQNMINSIENSSKIFAAAVSPEYAKKILEKAKEAIEKIKAA
B37: design_488_244881a1-ba0c-4c08-ad9c-1f64cf93580a_631_dldesign_0_cycle1_af2pred (protein)
chain: GLRESTEKVLEVAGQLAAQTAATSPELGPQAAAVAEAGRARAEALIAAGDYEGAFAAANEAAAQLSRLAVQAAQAAAAA
B38: design_488_244881a1-ba0c-4c08-ad9c-1f64cf93580a_478_dldesign_0_cycle1_af2pred (protein)
chain: ITEAEAKELAEMVRTPETAPEAAARLEALGAASTPGQAAFFRAAAALARLAAEAPEEERPRYAEGVLKILQAAI

What follows are binders tested against CD276, Q5ZPR3.
CD276, Q5ZPR3, sequence (Q5ZPR3 whole entry): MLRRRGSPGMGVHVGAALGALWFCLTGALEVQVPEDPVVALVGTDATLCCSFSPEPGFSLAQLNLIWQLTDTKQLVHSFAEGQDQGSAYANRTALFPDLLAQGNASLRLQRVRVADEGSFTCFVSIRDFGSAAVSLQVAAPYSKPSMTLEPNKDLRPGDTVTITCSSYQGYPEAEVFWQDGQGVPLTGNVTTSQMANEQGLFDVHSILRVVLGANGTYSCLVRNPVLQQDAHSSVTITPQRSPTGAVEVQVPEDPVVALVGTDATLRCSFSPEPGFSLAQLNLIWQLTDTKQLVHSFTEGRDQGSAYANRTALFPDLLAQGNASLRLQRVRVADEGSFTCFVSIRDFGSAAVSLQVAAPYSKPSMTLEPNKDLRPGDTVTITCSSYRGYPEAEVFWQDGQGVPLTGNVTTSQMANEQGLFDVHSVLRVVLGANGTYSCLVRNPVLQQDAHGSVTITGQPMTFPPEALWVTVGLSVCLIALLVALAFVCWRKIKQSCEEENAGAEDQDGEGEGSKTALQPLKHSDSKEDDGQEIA
In the case of B1, the “binding in a display sort” value is reported as “not found”.
With B2 the “binding in a display sort” value was “not found”.
With B3 the “binding in a display sort” value was “not found”.
B4 was tested, and the “binding in a display sort” value was “not found”.
For B5, the “binding in a display sort” value was “not found”.
With B6 the “binding in a display sort” value was “not found”.
In the case of B7, the “binding in a display sort” value is reported as “not found”.
With B8 the “binding in a display sort” value was “not found”.
With B9 the “binding in a display sort” value was “not found”.
With B10 the “binding in a display sort” value was “not found”.
For B11, the “binding in a display sort” value was “not found”.
B12 was tested, and the “binding in a display sort” value was “not found”.
With B13 the “binding in a display sort” value was “not found”.
For B14, the “binding in a display sort” value was “not found”.
For B15, the “binding in a display sort” value was “not found”.
B16 was tested, and the “binding in a display sort” value was “not found”.
In the case of B17, the “binding in a display sort” value is reported as “not found”.
With B18 the “binding in a display sort” value was “not found”.
For B19, the “binding in a display sort” value was “not found”.
B20 was tested, and the “binding in a display sort” value was “not found”.
With B21 the “binding in a display sort” value was “not found”.
B22 was tested, and the “binding in a display sort” value was “not found”.
B23 was tested, and the “binding in a display sort” value was “not found”.
In the case of B24, the “binding in a display sort” value is reported as “binds (active)”.
B25 was tested, and the “binding in a display sort” value was “not found”.
For B26, the “binding in a display sort” value was “not found”.
For B27, the “binding in a display sort” value was “not found”.
In the case of B28, the “binding in a display sort” value is reported as “not found”.
In the case of B29, the “binding in a display sort” value is reported as “not found”.
B30 was tested, and the “binding in a display sort” value was “not found”.
In the case of B31, the “binding in a display sort” value is reported as “not found”.
In the case of B32, the “binding in a display sort” value is reported as “not found”.
With B33 the “binding in a display sort” value was “not found”.
B34 was tested, and the “binding in a display sort” value was “not found”.
B35 was tested, and the “binding in a display sort” value was “not found”.
With B36 the “binding in a display sort” value was “not found”.
With B37 the “binding in a display sort” value was “not found”.
With B38 the “binding in a display sort” value was “not found”.
